Assay results from PubChem BioAssay (NCATS).
Results filed as inconclusive are left out. Where a call stands in place of a potency, no number is given. Activity calls are given as the source filed them. Calls follow the shape of the dose curve; as a rule, active = well fitted inhibition curve with a large enough effect; inconclusive = small, poorly fitted or top-dose-only effect, or effect the other way; inactive = flat fitted curve, though single readings scatter.

Experiment: qHTS for Inhibitors of Plasmodium falciparum (GB4) proliferation (AID 504315); also: nearly all actives have a fitted effect of over 50% in size
Settings: P. falciparum GB4 in erythrocytes, SYBR Green DNA, 72 h; series mostly up to 6.7 µM
Excerpt: Plasmodium falciparum is a virulent malarial parasite that kills 1-2 million people worldwide each year. Malaria not only inflicts tremendous suffering and morbidity on the human population, but has dramatically influenced the course of civilization with profound sociological and economic implications (Shah, S. 2010). Transmitted by mosquitoes, the sporozoite form of the parasite enters the blood stream to infect hepatocytes, where they become merozoites that infect red blood cells (erythrocytes). Within erythrocytes, merozoites begin a […] cycle of growth and division, after which the parasite is released to infect new red blood cells. Gametocytes, which form within erythrocytes as well, circulate in the bloodstream and are ingested by the mosquito, thereby completing the life cycle (see CDC website). To profile malarial lines for differential chemical responses and to identify inhibitors of malarial growth, an assay that measures P. falciparum growth and replication within erythrocytes was employed. This assay uses a DNA binding fluorescent dye (SYBR Green) to detect parasite DNA following cell lysis. Because mature erythrocytes lack DNA, only Plasmodium-derived DNA is detected. The P. falciparum line cp250, derived from a malarial isolate from Cambodia, (Mu, J., et al. 2010) was added to the panel of lines, Dd2, HB3, 7G8 and GB4 in this study. Laboratory of Assay Development and Screening Technology [ADST] and NIH Chemical Genomics Center [NCGC] Boston University, Chemistry Department, Center for Chemical Methodology and Library Development [CMLD-BU] NIH National Institute of Allergy and Infectious Diseases [NIAID]
ADST Assay Protocol Summary: The 1536-well SYBR Green viability assay was based on the method of Bennett et al (2004) and described previously in 1536-well format (Yuan J., et al. 2009). For screening 3 ul culture medium was dispensed into 1536 well black clear bottom plates (Aurora Biotechnologies) using a Multidrop Combi (Thermo Fisher Scientific Inc.), 23 nL compounds in DMSO were added by a pin transfer (Cleveland, P.H. and Koutz, P.J, 2005) using a pin tool-based delivery system (Kalypsys), and 5 ul of erythrocytes infected with P. falciparum one of five lines (cp250, Dd2, HB3, 7G8 or GB4, 0.3% parasitemia, 2.5% hematocrit final concentration) were added. The plates were incubated at 37C in a humidified incubator in 5% CO2 for 72 h, and 2 ul lysis buffer (20 mM Tris HCl, 10 mM EDTA, 0.16% saponin, 1.6% triton X, 10X SYBR Green I (supplied as 10,000X final concentration by Invitrogen) was added to each well. The plates were mixed for 25 sec with gentle shaking and incubated overnight at room temperature in the dark. The following morning, fluorescence intensity at 485(14) nm excitation and 535(25) nm emission wavelengths was measured on an EnVision (Perkin Elmer) plate reader. Plate reads were normalized relative to the control inhibitor (0.29 uM artemisinin) and vehicle (DMSO) wells present on each plate and then corrected by an algorithm using vehicle-only control plates at the beginning and end of the compound plate stack. References Shah, S. (2010). The Fever: how malaria has ruled humankind for 500,000 years. New York, Sarah Crichton Books. CDC web site, http://www.cdc.gov/malaria/about/biology/index.html Mu, J., Myers, R.A., Jiang, H., Liu, S., Ricklefs, S., Waisberg, M., Chotivanich, K., Wilairatana, P., Krudsood, S., White, N.J., et Plasmodium falciparum genome-wide scans for positive selection, recombination hot spots and resistance to antimalarial drugs Nature Genetics 2010, 42, pp 268-271 Bennett TN, Paguio, M., Gligorijevic, B., Seudieu, C., Kosar, A. D., Davidson, E., and Roepe, P. D. Novel, rapid, and inexpensive cell-based quantification of antimalarial drug efficacy Antimicrobial Agents Chemother. 2004, 48(5): pp 1807-10 Yuan J, Johnson RL, Huang RL, Wichterman J, Jiang HY, Hayton K, Fidock DA, Wellems TE, Inglese J, Austin CP, Su XZ. […]
Potency is read from the fitted curve at half-maximal effect.

Row | SMILES | Potency
1 | O=C1CCC=C1C(O)CCc1ccccc1 (stereo not given) | inactive
2 | C=C(Br)CO[C@@H]1C=C[C@@H](c2ccccc2)O[C@@H]1COC | inactive
3 | O=C1[C@H]2[C@@H]3[C@@H](O)[C@H](O)CC(=NOCc4ccccc4)[C@H]3CC[C@H]2C(=O)N1Cc1ccc2c(c1)OCO2 | inactive
4 | CCC=CCCC(OC(=O)c1ccc(Br)cc1)C1=CCCCC1=O (stereo not given) | inactive
5 | COCCN1C(=O)C2=C(C1=O)C1N(C)c3ccccc3[C@@]13C[C@@H](CO)N(S(=O)(=O)c1ccc(OC)cc1)C3=N2 (stereo not given in full) | inactive
6 | CC(=O)C1=C(C)N(Cc2ccccc2)C(=O)NC1c1cccc(F)c1 (stereo not given) | inactive
7 | CCOC(=O)CCN1C(=O)[C@@H]2[C@H]3[C@H](O)[C@H](O)CC(=NNC(=O)OCc4ccc(OC)cc4)[C@H]3CC[C@H]2C1=O | inactive
8 | CCc1cc2c(nc1CC)CCN(CCC(C)=NOC[C@@H](O)[C@H]1O[C@@H]3OC(C)(C)O[C@H]3[C@@H]1O)C2 | inactive
9 | O=C1[C@@H]2[C@H]3[C@H](O)[C@H](O)CC(=NOC[C@@H](O)COCc4ccco4)[C@H]3CC[C@H]2C(=O)N1c1ccc(F)cc1F | inactive
10 | C[C@@H]1CC[C@H]2C(=O)O[C@H](COc3ccc(C(C)(C)C)cc3)CN2[C@@H]1c1ccc(Br)cc1 | inactive
11 | COC(=O)C1=C(C(=O)OC)[C@@H]2N(C)c3ccccc3[C@@]23CCC(=O)N(Cc2ccc4c(c2)OCO4)C3=N1 | inactive
12 | C=CC1=C2C=C(C3CC3)N(CCN3CCOCC3)C=C2C(=O)C(C)(OC(=O)c2ccco2)C1=O (stereo not given) | inactive
13 | CCOC(=O)CN1C(=O)NC(CCc2ccccc2)C(C(C)=O)=C1C (stereo not given) | inactive
14 | COc1ccc(O[C@H]2C=C[C@@H](c3ccccc3)O[C@H]2CON=C2[C@H]3CCn4c(=O)n(-c5ccccc5)c(=O)n4[C@@H]3[C@H](O)[C@@H]3O[C@H]23)cc1 | inactive
15 | CCN1C(=NCCCOC(C)C)NC(c2ccccc2)C(C(=O)OC)=C1C (stereo not given) | inactive
16 | COc1ccc(C(=O)Oc2cc(OC)cc(OC)c2C(C)=O)cc1 | inactive
17 | C#CCN1C(=O)[C@]2(OCCC=C[C@H]2C)c2c(Br)cccc21 | inactive
18 | CCOC(=O)C1=CN(CCC=C(C)C)C(=O)N(C(C)=O)C1c1ccccc1 (stereo not given) | inactive
19 | CCCCc1nc2c(c3c1C[C@H](C)OC3)CN(S(=O)(=O)c1ccc(C)cc1)CC2 | inactive
20 | CCN1C(=NCCc2c[nH]c3ccccc23)NC(c2ccccc2)C(C(=O)OC)=C1C (stereo not given) | inactive

Row | SMILES | Potency
21 | COC(=O)CC=C[C@@H](C)[C@H](NC(=O)OC)c1ccccc1Br | inactive
22 | CC1(OC(=O)c2ccc(Cl)nc2)C(=O)Cc2cc(-c3ccsc3)ncc2C1=O (stereo not given) | inactive
23 | COC[C@H]1O[C@@H](c2c(OC)cc(OC)cc2OC)[C@H](OC)[C@@H](OC)[C@H]1OC | inactive
24 | CC(=O)C1=C(C)N(CCC=Cc2ccccc2)C(=O)NC1c1ccccc1 (stereo not given) | inactive
25 | COC(=O)C=P(c1ccccc1)(c1ccccc1)c1ccccc1 | inactive
26 | C[C@H]1C[C@@H](C)O[C@@]2(C1)C(=O)N(CC1CC1)c1ccccc12 | inactive
27 | COc1ccc2c(c1)C(=O)[C@@H](OC(=O)NS(=O)(=O)c1ccc(F)cc1)[C@H](c1ccc(OC)c(Br)c1)O2 | inactive
28 | COc1ccc([C@]23Cc4ccccc4[C@H](O2)c2c(cc(C)n(Cc4ccccc4)c2=O)O3)cc1 | 2130 nM (active)
29 | CC(CCN1CCc2nc(-c3ccccc3)c(-c3ccccc3)cc2C1)=NOC[C@@H](O)COCc1ccco1 | inactive
30 | COc1cccc(CO[C@H]2C=C[C@@H](c3ccccc3)O[C@H]2CN=[N+]=[N-])c1 | inactive
31 | COC(=O)N[C@@H](CCc1ccccc1)[C@]1(C(C)=O)CCCC1=O | inactive
32 | COC(=O)CC=C[C@@H](C)[C@@H](C=NOC[C@@H](C)[C@H](OCc1ccccc1)C(C)C)NS(=O)(=O)c1ccc(C)cc1 | inactive
33 | C=CCOC(=O)N[C@H](c1cccc(C(F)(F)F)c1)C(C(C)=O)C(C)=O | inactive
34 | COC(=O)C1=C(C)N(Cc2ccco2)C(=O)NC1c1ccc(Br)cc1 (stereo not given) | inactive
35 | CC(C)(C)Nc1oc(-c2ccccc2)nc1-c1ccc(C(F)(F)F)cc1 | inactive
36 | C[C@@H]1CC[C@H]2C(=O)N3[C@@H](CC[C@@H](C)[C@@H]3c3ccc(Br)cc3)C(=O)N2[C@@H]1c1ccc(Br)cc1 | inactive
37 | COc1ccc2c(c1)CO[C@H]([C@H](O)CO)[C@H]2C=Cc1ccccc1 | inactive
38 | COCn1c2ccccc2c2nnc(C(=O)O)nc21 | inactive
39 | COC(=O)C1=C(C(=O)OC)[C@@H]2Nc3ccccc3[C@@]23C[C@@H](C(=O)OC)N(C(=O)COCc2ccccc2)C3=N1 | inactive
40 | CCOC(=O)NN=Cc1ccccc1-c1cc(OC)ccc1OC | inactive
